Inconclusive results are not listed. Values without a mark were called inactive. Active and inactive are the calls of the source. Calls follow the shape of the dose curve; as a rule, active = well fitted curve in the direction sought with a large enough effect in the repeat runs; inconclusive = weak or mixed curves; inactive = no such curve, though single readings can be large; an effect the other way counts as inactive or inconclusive.
experiment: qHTS assay to identify small molecule agonists of the sonic hedgehog signaling (Shh) pathway - cell viability counter screen (AID 1259366); conditions: NIH/3T3 Gli1-Luc viability, CellTiter-Fluor, 24 h; series mostly up to 92.4 µM; viability change, negative = cytotoxic: at the top concentration; also: nearly all actives have a fitted effect of over 50% in size
Procedure, shortened: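 Cells are plated at 2,000 per well and left 4hr at 37C, 5% CO2 before compound addition. After 23hr of treatment, CellTiter-Fluor reagent is added for 1hr at 37C and fluorescence is measured.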
% is scaled to controls: 0 for no effect and ±100 for the full control effect; potency is read from the fitted curve at half-maximal effect.

| SMILES | viability change, negative = cytotoxic | Potency |
| --- | --- | --- |
| NS(=O)(=O)c1ccc(Cl)c(S(N)(=O)=O)c1 | -4.81% [at 42.5 µM] |  |
| O=C(O)c1ccccc1C(=O)Nc1ccc(S(=O)(=O)Nc2nccs2)cc1 | -6.15% [at 42.5 µM] |  |
| COCC(=O)Nc1c(I)c(C(=O)NCC(O)CO)c(I)c(C(=O)N(C)CC(O)CO)c1I (stereo unspecified) | -0.408% [at 42.5 µM] |  |
| NC(=O)NC(=O)Cc1ccccc1 | -0.258% [at 42.5 µM] |  |
| C=CCOC(=O)c1ccc(C(=O)OCC=C)c(C(=O)OCC=C)c1 | 0.368% |  |
| CC(C)SCc1ccco1 | 2.72% [at 42.5 µM] |  |
| CCCOC(=O)CCCCC(=O)OCCC | 0.746% |  |
| C=CCOc1c(Br)cc(C(C)(C)c2cc(Br)c(OCC=C)c(Br)c2)cc1Br | 7.36% [at 42.5 µM] |  |
| C/C=C(\C)C(=O)OCC/C=C\CC | -1.3% |  |
| COc1cc([N+](=O)[O-])ccc1N |  | 54.5 µM (active) |
| CCN1CN(CC)CN(CC)C1 | -5.24% |  |
| C=CCOCC(CO)(COCC=C)COCC=C | -1.31% [at 42.5 µM] |  |
| CC(C)CCCCCCOC(=O)C1CCCCC1C(=O)OCCCCCCC(C)C (stereo unspecified) | -1.43% |  |
| CCOc1ccc(NC(=O)OC(C)C)cc1OCC | 3.71% |  |
| NC(Cc1c[nH]c2ccccc12)C(=O)O (stereo unspecified) | 3.77% [at 42.5 µM] |  |
| O=C1c2ccccc2-c2ccccc21 | 2.44% |  |
| CCCCC(CC)COC(=O)c1ccccc1 (stereo unspecified) | 1.2% |  |
| c1ccc(CNc2ncnc3nc[nH]c23)cc1 | 2.34% |  |
| CC(C)CCCC(C)CC=O (stereo unspecified) | 1.08% |  |

| SMILES | viability change, negative = cytotoxic | Potency |
| --- | --- | --- |
| CCN(Cc1cccc(S(=O)(=O)O)c1)c1ccccc1 | -1.26% |  |
| CO[Si](CCCCl)(OC)OC | 3.34% |  |
| NS(=O)(=O)c1ccccc1OC(F)(F)F | 2.86% |  |
| CCOC(=O)CC#N | 7.13% |  |
| CCCCCCCCCCC | -2.44% |  |
| O=c1[nH]c(=O)c2ccccc2o1 | -1.51% [at 42.5 µM] |  |
| CC(=O)N1CCN(c2ccc(O)cc2)CC1 | 1.35% [at 42.5 µM] |  |
| COc1cc2c(Nc3ccc(Br)cc3F)ncnc2cc1OCC1CCN(C)CC1 | -0.364% [at 42.5 µM] |  |
| NS(=O)(=O)c1cc2c(cc1Cl)NC(CC1CCCC1)NS2(=O)=O (stereo unspecified) | 3.28% [at 42.5 µM] |  |
| N#CCCOCCOCCC#N | 3.66% |  |
| Cc1ccc2c(c1)c1c3n2CCNC3CCC1 (stereo unspecified) | -6.31% [at 42.5 µM] |  |
| C1CCN2C[C@@H]3C[C@@H](CN4CCCC[C@@H]34)[C@H]2C1 | 2.15% [at 42.5 µM] |  |
| Cn1c(=O)c2c(ncn2CC2OCCO2)n(C)c1=O | 1.45% [at 42.5 µM] |  |
| O=C(O)c1ccc(OCCN2CCCCC2)cc1 | 12.4% [at 42.5 µM] |  |
| COC(=O)CCC(=O)O | -5.57% |  |
| NS(=O)(=O)c1cc2c(cc1Cl)NC(C(Cl)Cl)NS2(=O)=O (stereo unspecified) | 8.79% [at 42.5 µM] |  |
| CCCCC(CC)CNC(=O)CC(C)OC(=O)CCC(=O)O (stereo unspecified) | 0.478% [at 42.5 µM] |  |
| C[C@@H]1C[C@H]2[C@@H]3C[C@H](F)C4=CC(=O)C=C[C@]4(C)[C@@]3(F)[C@@H](O)C[C@]2(C)[C@@]1(O)C(=O)CO | 3.32% [at 42.5 µM] |  |
| COc1ccc(N=Nc2cc(C)c(N=Nc3ccc(S(=O)(=O)O)cc3)cc2OC)cc1 |  | 54.5 µM (active) |

experiment: qHTS assay to identify small molecule antagonists of the sonic hedgehog signaling (Shh) pathway - cell viability counter screen (AID 1259367); conditions: NIH/3T3 Gli1-Luc viability, CellTiter-Fluor, 24 h; series mostly up to 92.4 µM; viability change, negative = cytotoxic: at the top concentration; also: nearly all actives have a fitted effect of over 55% in size
Procedure, shortened: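 Conditioned medium drove Shh signaling in 3T3 Gli1-Luc cells exposed to compounds at 37C and 5% CO2. Viability was determined from CellTiter-Fluor fluorescence, with reagent incubated 1 hr after 23 hr of treatment.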

| SMILES | viability change, negative = cytotoxic | Potency |
| --- | --- | --- |
| NS(=O)(=O)c1ccc(Cl)c(S(N)(=O)=O)c1 | 6.08% [at 42.5 µM] |  |
| O=C(O)c1ccccc1C(=O)Nc1ccc(S(=O)(=O)Nc2nccs2)cc1 | 0.891% [at 42.5 µM] |  |
| COCC(=O)Nc1c(I)c(C(=O)NCC(O)CO)c(I)c(C(=O)N(C)CC(O)CO)c1I (stereo unspecified) | -1.96% [at 42.5 µM] |  |
| NC(=O)NC(=O)Cc1ccccc1 | -1.49% [at 42.5 µM] |  |
| C=CCOC(=O)c1ccc(C(=O)OCC=C)c(C(=O)OCC=C)c1 | -1.75% |  |
| CC(C)SCc1ccco1 | 0.644% [at 42.5 µM] |  |
| CCCOC(=O)CCCCC(=O)OCCC | 0.613% |  |
| C=CCOc1c(Br)cc(C(C)(C)c2cc(Br)c(OCC=C)c(Br)c2)cc1Br | 0.053% [at 42.5 µM] |  |
| C/C=C(\C)C(=O)OCC/C=C\CC | 0.973% |  |
| COc1cc([N+](=O)[O-])ccc1N |  | 54.5 µM (active) |
| CCN1CN(CC)CN(CC)C1 | -6.28% |  |
| C=CCOCC(CO)(COCC=C)COCC=C | -0.424% [at 42.5 µM] |  |
| CC(C)CCCCCCOC(=O)C1CCCCC1C(=O)OCCCCCCC(C)C (stereo unspecified) | -4.38% |  |
| CCOc1ccc(NC(=O)OC(C)C)cc1OCC | -3.55% |  |
| NC(Cc1c[nH]c2ccccc12)C(=O)O (stereo unspecified) | -0.0196% [at 42.5 µM] |  |
| O=C1c2ccccc2-c2ccccc21 | -3.78% |  |
| CCCCC(CC)COC(=O)c1ccccc1 (stereo unspecified) | 1.63% |  |
| c1ccc(CNc2ncnc3nc[nH]c23)cc1 | 0.517% |  |
| CC(C)CCCC(C)CC=O (stereo unspecified) | 0.341% |  |

| SMILES | viability change, negative = cytotoxic | Potency |
| --- | --- | --- |
| CCN(Cc1cccc(S(=O)(=O)O)c1)c1ccccc1 | -5.71% |  |
| CO[Si](CCCCl)(OC)OC | -2.63% |  |
| NS(=O)(=O)c1ccccc1OC(F)(F)F | 0.385% |  |
| CCOC(=O)CC#N | -1.67% |  |
| CCCCCCCCCCC | -0.207% |  |
| O=c1[nH]c(=O)c2ccccc2o1 | 2.98% [at 42.5 µM] |  |
| CC(=O)N1CCN(c2ccc(O)cc2)CC1 | 0.223% [at 42.5 µM] |  |
| COc1cc2c(Nc3ccc(Br)cc3F)ncnc2cc1OCC1CCN(C)CC1 | 3.33% [at 42.5 µM] |  |
| NS(=O)(=O)c1cc2c(cc1Cl)NC(CC1CCCC1)NS2(=O)=O (stereo unspecified) | -0.37% [at 42.5 µM] |  |
| N#CCCOCCOCCC#N | 6.14% |  |
| Cc1ccc2c(c1)c1c3n2CCNC3CCC1 (stereo unspecified) | -12.2% [at 42.5 µM] |  |
| C1CCN2C[C@@H]3C[C@@H](CN4CCCC[C@@H]34)[C@H]2C1 | -0.731% [at 42.5 µM] |  |
| Cn1c(=O)c2c(ncn2CC2OCCO2)n(C)c1=O | 0.426% [at 42.5 µM] |  |
| O=C(O)c1ccc(OCCN2CCCCC2)cc1 | 1.44% [at 42.5 µM] |  |
| COC(=O)CCC(=O)O | 3.83% |  |
| NS(=O)(=O)c1cc2c(cc1Cl)NC(C(Cl)Cl)NS2(=O)=O (stereo unspecified) | 0.164% [at 42.5 µM] |  |
| CCCCC(CC)CNC(=O)CC(C)OC(=O)CCC(=O)O (stereo unspecified) | 8.01% [at 42.5 µM] |  |
| C[C@@H]1C[C@H]2[C@@H]3C[C@H](F)C4=CC(=O)C=C[C@]4(C)[C@@]3(F)[C@@H](O)C[C@]2(C)[C@@]1(O)C(=O)CO | 0.256% [at 42.5 µM] |  |
| COc1ccc(N=Nc2cc(C)c(N=Nc3ccc(S(=O)(=O)O)cc3)cc2OC)cc1 | 8.65% |  |

Reference: PubChem BioAssay (Tox21)
